# According to PubChem BioAssay:
# Results filed as inconclusive are left out. The source made the active and inactive calls.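 The calls were made as follows, unless noted: active = binding below the plate cutoff, the plate median minus 3 SD, with a reading above zero; inconclusive = below the plate cutoff but reading exactly zero; inactive = the rest.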
# Experiments:
# [1] = yeast TOR pathway RPL19A-GFP modulators, primary screen, cell-based, S. cerevisiae, multiplex flow cytometry (AID 1862; in the data active = percent of DMSO control GFP below about 86%;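 also: lower values mimic rapamycin by blocking the RPL19A rise seen in DMSO cells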); conditions: S. cerevisiae RPL19A-GFP strain, flow cytometry fluorescence, 3 h; at 10 µM; stronger effect = lower value
# [2] = modulators of MEP2-GFP levels in yeast, primary screen, S. cerevisiae, multiplex flow cytometry (AID 1867;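 active = GFP response, as percent of the DMSO control, above the screen-wide mean plus 3 SD, about 139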;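 also: median GFP channel fluorescence of barcode-gated MEP2-GFP cells measured by flow cytometry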); conditions: S. cerevisiae MEP2-GFP strain, 3 h, at 10 µM, stronger effect = higher value, 100% means same as DMSO wells
# [3] = modulators of CIT2-GFP expression in yeast, primary screen, S. cerevisiae, GFP fusion, multiplex flow cytometry (AID 1870;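 active = percent response above a set limit, the screen-wide mean plus 3 SD, cut at about 130% in these data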;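 also: barcoded CIT2-GFP strain pooled with four other GFP strains with rapamycin as positive control; median GFP fluorescence per well over plate mean of DMSO wells so 100% = DMSO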); conditions: 3 h, at 10 µM, stronger effect = higher value
# [4] = modulators of LAP4-GFP expression in yeast, primary screen, S. cerevisiae, multiplex flow cytometry (AID 1873;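 active = GFP signal, as percent of the solvent control, above the screen mean plus 3 SD, about 149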); conditions: 3 h, at 10 µM, stronger effect = higher value
# [5] = modulators of AGP1-GFP expression in yeast TOR pathway, primary screen, cell-based, multiplex flow cytometry, S. cerevisiae (AID 1887;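 active = GFP signal above the screen-wide mean plus 3 SD, that is over about 124.5% of the solvent control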;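 also: AGP1-GFP fusion strain of S. cerevisiae within a five-strain barcoded multiplex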); conditions: 3 h, at 10 µM, stronger effect = higher value
# [6] = inhibitors of CD8+ T cell-vesicle binding, pilot screen, LFA-1/ICAM-1 modulator project, MLPCN validation set, flow cytometry (AID 2523;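 active = response below a set limit, under 55% cells CD8-positive and vesicle-bound, and CD8 cells' 90th-percentile brightness under 279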;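 as to vesicle binding response: mean PE anti-B7-1 fluorescence of CD8+ cells relative to row control; 100% = QL9-loaded vesicles with DMSO vehicle in the same plate row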); conditions: 2C mouse CD8+ T cells, at 7 µM, stronger effect = lower value; double positive events: measured here: CD8+/vesicle+ event percentage
# [7] = target: Integrin beta-1 (Homo sapiens) + Integrin alpha-4 (Homo sapiens) (UniProt P13612+P05556); assay: inhibition of HUTS-21 binding to VLA-4, pilot screen, VLA-4 allosteric modulator project, U937 cells, HUTS-21 mAb, flow cytometry, validation set (AID 2674;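 active = inhibition above 50%, about 3 SD of the validation set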;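 also: antibody binding induced by the VLA-4 ligand LDV present at three times its Kd; 0% = LDV ligand with antibody and no compound and 100% = antibody without LDV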); conditions: HUTS-21 LIBS mAb binding, at 6.7 µM, stronger effect = higher value, binding induced by LDV ligand
# [8] = superoxide lowering in aged yeast cells, pilot screen, validation compound set (AID 2706;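 active = superoxide response below 65% of plate, a cut near 3 SD across the whole screen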;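 also: yeast exposed to compound for one week at 30 degrees C before staining; 100% = mean of all compound wells on the same plate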); conditions: S. cerevisiae aging, superoxide DHE fluorescence; at 10 µM, stronger effect = lower value
# [9] = target: Beta-adrenergic receptor kinase 1 (Homo sapiens) (UniProt P25098); assay: GRK2 binders displacing RNA aptamer, biochemical, validation, human GRK2, bead flow cytometry (AID 488806;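 active = aptamer binding inhibition above 30%, about 3 SD of noise from non-fluorescent compounds; inactive = inhibition at or below 30%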); conditions: bead-bound GRK2, FAM-aptamer displacement, at 10 µM, stronger effect = higher value
# [10] = target: AP-2 complex subunit beta (Homo sapiens) (UniProt P63010); assay: inhibitors of arrestin peptide binding to AP2, pilot screen, biochemical, validation set, GST-AP2 beads, flow cytometry (AID 504541;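 active = inhibition above 54%, about 3 SD of non-fluorescent compounds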;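 also: AP2 carries R879A mutation and is captured from E. coli lysate; bead-bound FITC arrestin peptide fluorescence measuring arrestin peptide binding to AP2; 0% = DMSO wells and 100% = excess unlabeled arrestin peptide control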); conditions: FITC arrestin peptide, at 10 µM, stronger effect = higher value, AP2 beta2 appendage fragment, R879A mutant
# [11] = yeast V-ATPase proton transport modulators, S. cerevisiae, pHLuorin, HTS validation (AID 504600; in the data active = response above about 15%;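 also: plate controls were DMSO for no effect and reference compound for full effect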); conditions: S. cerevisiae pHLuorin cytosolic pH, at 10 µM, stronger effect = higher value
# [12] = system: anti-desmoglein-3 scFv antibody binding to human DSG3; assay: inhibitors of anti-DSG3 scFv binding to DSG3, pilot screen, biochemical, validation compound set, bead-based, flow cytometry (AID 588368); conditions: Protein G beads, DSG3-Fc, scFv-GFP binding, at 10 µM, stronger effect = lower value;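 also: signal is the median channel fluorescence of bead-bound GFP antibody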
# [13] = inhibitors of fungal efflux pumps CDR1, CDR2, MDR1, pilot screen, validation compound set, multiplex, phenotypic (AID 588506;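 active = efflux inhibition above 0.42, the validation set average plus 4 SD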;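 also: Nile Red retained in cells so higher fluorescence means more efflux inhibition; 0 = negative control wells and 1 = enniatin B 25 µM full block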); conditions: S. cerevisiae pump-expressing triplex, Nile Red efflux flow cytometry; at 10 µM; stronger effect = higher value; the pumps come from Candida albicans
# [14] = target: ATP-binding cassette sub-family B member 6 (Homo sapiens) (UniProt Q9NP58); assay: ABCB6 transporter inhibitors, pilot screen, K562-ABCB6 cells, flow cytometry, validation set (AID 588550;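 active = inhibition above the screen-wide mean plus 3 SD, about 51%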;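 also: 0% = DMSO wells and 100% = benzethonium chloride 70 µM positive control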); conditions: K562-ABCB6 porphyrin accumulation, 1 h, at 10 µM, stronger effect = higher value
# [15] = promoters of myeloid differentiation in arrested cells, primary screen, cell-based, GFP/MAC1 double positive, flow cytometry, validation set (AID 588685;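 active = differentiation response of at least 50%, scaled between solvent and reference control, from cells with both markers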;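 also: compound exposure lasts four days before antibody staining and flow analysis; 0% = DMSO wells and 100% = 5 µM fulvestrant positive control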); conditions: ER-HoxA9 marrow cells, stronger effect = higher value, normalized: vehicle 0, fulvestrant 100
# Integrin beta-1 (Homo sapiens) + Integrin alpha-4 (Homo sapiens), sequence (P05556 whole entry, looked up): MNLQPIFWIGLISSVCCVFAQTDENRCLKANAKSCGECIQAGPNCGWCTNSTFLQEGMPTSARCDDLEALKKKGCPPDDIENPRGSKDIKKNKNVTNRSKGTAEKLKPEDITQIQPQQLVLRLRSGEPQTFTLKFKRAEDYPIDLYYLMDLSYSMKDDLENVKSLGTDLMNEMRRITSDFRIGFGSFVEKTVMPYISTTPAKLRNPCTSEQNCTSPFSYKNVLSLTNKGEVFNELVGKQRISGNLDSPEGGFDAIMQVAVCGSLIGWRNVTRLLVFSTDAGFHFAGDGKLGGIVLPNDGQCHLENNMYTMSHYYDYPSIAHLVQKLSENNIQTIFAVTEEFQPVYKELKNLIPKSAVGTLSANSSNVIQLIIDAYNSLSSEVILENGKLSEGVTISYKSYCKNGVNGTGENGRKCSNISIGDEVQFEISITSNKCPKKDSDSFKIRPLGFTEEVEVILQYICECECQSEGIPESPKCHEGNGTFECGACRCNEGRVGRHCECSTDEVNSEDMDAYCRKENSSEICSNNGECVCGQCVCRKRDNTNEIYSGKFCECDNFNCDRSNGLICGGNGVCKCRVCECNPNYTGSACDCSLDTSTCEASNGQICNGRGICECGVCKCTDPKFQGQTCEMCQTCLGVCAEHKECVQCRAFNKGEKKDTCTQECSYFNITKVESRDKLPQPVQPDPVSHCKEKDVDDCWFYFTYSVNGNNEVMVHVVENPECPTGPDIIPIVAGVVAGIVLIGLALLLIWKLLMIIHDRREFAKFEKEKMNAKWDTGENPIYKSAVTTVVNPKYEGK
# Integrin beta-1 (Homo sapiens) + Integrin alpha-4 (Homo sapiens), sequence (P13612 whole entry, looked up): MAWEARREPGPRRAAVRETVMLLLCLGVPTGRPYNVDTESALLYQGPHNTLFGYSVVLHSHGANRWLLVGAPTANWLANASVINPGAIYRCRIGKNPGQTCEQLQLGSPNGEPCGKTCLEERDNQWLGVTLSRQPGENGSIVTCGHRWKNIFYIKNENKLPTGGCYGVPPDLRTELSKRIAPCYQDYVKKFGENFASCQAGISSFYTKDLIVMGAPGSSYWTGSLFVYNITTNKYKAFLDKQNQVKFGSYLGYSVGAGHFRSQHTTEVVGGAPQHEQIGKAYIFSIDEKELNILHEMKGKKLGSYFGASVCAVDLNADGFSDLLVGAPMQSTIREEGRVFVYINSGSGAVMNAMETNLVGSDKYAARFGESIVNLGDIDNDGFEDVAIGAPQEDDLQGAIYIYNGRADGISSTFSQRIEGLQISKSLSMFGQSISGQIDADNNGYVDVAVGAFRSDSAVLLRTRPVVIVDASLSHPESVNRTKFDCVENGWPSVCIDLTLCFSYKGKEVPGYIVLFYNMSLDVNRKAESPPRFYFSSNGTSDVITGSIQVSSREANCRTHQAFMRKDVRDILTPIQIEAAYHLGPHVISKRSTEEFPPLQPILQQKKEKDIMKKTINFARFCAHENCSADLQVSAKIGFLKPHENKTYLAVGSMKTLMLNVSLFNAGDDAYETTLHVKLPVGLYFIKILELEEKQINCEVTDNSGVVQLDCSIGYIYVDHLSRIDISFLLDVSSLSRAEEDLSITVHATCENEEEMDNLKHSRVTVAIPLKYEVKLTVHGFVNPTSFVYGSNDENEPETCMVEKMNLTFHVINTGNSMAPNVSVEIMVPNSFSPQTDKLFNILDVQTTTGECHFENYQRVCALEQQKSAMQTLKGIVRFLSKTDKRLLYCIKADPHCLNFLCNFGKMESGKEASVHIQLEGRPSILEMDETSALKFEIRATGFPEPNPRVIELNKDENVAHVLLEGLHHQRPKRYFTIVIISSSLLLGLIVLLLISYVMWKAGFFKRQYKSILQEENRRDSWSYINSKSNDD
# Beta-adrenergic receptor kinase 1 (Homo sapiens), sequence (P25098 whole entry, looked up): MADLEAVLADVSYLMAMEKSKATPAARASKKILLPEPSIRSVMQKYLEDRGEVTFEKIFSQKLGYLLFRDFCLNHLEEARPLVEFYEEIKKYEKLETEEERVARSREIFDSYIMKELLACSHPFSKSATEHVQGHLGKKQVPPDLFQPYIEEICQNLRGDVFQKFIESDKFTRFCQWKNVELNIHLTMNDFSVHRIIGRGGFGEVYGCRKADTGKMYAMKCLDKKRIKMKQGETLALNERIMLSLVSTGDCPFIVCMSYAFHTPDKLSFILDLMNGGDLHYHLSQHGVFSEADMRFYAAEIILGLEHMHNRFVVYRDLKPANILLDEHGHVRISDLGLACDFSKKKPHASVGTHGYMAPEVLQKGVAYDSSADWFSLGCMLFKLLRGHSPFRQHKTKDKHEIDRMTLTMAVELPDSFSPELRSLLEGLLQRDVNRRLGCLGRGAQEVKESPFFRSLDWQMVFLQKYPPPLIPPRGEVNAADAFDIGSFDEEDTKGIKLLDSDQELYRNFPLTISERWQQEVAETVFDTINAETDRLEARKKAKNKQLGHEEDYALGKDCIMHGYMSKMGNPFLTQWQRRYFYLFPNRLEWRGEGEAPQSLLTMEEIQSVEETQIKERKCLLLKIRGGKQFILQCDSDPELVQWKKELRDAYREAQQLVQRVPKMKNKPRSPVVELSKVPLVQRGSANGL
# ATP-binding cassette sub-family B member 6 (Homo sapiens), sequence (Q9NP58 whole entry, looked up): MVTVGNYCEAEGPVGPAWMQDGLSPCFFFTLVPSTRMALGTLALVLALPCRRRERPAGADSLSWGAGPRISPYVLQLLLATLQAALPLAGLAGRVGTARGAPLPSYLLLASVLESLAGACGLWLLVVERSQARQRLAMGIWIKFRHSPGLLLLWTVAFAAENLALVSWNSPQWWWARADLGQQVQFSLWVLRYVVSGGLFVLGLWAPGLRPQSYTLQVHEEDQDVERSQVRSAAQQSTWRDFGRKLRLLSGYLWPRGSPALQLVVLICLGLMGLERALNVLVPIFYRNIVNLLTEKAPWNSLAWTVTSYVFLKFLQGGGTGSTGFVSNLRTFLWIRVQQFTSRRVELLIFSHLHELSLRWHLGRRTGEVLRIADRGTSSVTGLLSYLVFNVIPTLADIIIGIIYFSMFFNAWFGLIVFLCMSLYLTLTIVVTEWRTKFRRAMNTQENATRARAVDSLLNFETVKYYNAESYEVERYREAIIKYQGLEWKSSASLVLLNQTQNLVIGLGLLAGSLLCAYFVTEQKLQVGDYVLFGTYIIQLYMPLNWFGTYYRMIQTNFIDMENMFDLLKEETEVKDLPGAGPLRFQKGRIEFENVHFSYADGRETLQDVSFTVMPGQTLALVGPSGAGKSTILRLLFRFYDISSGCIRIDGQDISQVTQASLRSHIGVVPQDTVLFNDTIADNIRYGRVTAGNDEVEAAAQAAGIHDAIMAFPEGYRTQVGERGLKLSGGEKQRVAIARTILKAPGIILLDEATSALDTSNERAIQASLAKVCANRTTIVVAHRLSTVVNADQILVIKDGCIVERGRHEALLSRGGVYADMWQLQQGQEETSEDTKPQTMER
# AP-2 complex subunit beta (Homo sapiens), sequence (P63010 whole entry, looked up, the tested form may be a part, one chain of several): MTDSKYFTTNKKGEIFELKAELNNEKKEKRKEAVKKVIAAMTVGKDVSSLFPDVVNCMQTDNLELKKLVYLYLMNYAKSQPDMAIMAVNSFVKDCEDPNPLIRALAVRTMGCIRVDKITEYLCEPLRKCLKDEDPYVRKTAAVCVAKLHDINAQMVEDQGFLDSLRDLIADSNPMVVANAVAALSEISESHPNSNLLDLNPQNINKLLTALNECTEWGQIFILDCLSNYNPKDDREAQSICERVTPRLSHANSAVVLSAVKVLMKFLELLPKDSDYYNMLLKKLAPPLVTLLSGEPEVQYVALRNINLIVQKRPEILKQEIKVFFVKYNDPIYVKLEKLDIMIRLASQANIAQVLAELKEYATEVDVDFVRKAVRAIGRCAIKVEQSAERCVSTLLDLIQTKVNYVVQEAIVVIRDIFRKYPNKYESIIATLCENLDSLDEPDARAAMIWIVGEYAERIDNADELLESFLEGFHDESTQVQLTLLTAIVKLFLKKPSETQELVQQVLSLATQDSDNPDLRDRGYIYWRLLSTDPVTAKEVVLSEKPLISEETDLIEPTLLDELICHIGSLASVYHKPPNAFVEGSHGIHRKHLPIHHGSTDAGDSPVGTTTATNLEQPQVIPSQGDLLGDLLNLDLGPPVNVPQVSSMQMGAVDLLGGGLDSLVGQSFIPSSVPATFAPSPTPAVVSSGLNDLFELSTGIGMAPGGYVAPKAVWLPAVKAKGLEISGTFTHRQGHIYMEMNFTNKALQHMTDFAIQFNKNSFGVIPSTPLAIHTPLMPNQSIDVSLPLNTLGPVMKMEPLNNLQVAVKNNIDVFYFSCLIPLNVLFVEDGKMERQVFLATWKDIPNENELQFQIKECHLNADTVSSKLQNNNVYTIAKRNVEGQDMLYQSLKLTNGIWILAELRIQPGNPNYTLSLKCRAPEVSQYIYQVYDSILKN
SMILES,percent of DMSO control GFP [1],GFP response vs DMSO [2],percent response of DMSO control [3],GFP response vs DMSO [4],"GFP response, % of DMSO [5]",double positive events [6],vesicle binding response [6],inhibition [7],superoxide response (% of plate) [8],aptamer binding inhibition [9],inhibition [10],response [11],binding (% of control) [12],efflux inhibition (fraction of control) [13],inhibition [14],differentiation response [15]
O=C(/C=C/c1ccco1)N1CCN(c2ccccc2)CC1,103% (inactive),90.8% (inactive),107% (inactive),86.3% (inactive),92.7% (inactive),56.2%,210% (inactive),8.15% (inactive),89% (inactive),1% (inactive),6.32% (inactive),5.81% (inactive),101% (inactive),-0.09 (inactive),5% (inactive),-19.6% (inactive)
O=C(O)c1cc(-c2ccc3c(c2)OCO3)nc2ccc(Br)cc12,100% (inactive),97.9% (inactive),82.2% (inactive),127% (inactive),88.9% (inactive),67%,182% (inactive),-7.7% (inactive),108% (inactive),-3% (inactive),12% (inactive),-4.89% (inactive),105% (inactive),0.18 (inactive),8% (inactive),41.8% (inactive)
CCc1cc2c(=O)c(-c3nc4ccccc4n3C)coc2c(CN2CCN(C)CC2)c1O,107% (inactive),107% (inactive),110% (inactive),101% (inactive),100% (inactive),49.7%,149% (inactive),17.5% (inactive),105% (inactive),2% (inactive),2.16% (inactive),4.87% (inactive),102% (inactive),-0.54 (inactive),7% (inactive),-0.2% (inactive)
c1ccc2c3c(c(CN4CCCCC4)cc2c1)COC3,109% (inactive),116% (inactive),127% (active),122% (inactive),104% (inactive),38%,176% (inactive),-8.64% (inactive),116% (inactive),-6% (inactive),-17.7% (inactive),4.2% (inactive),107% (inactive),-0.12 (inactive),11% (inactive),-14.7% (inactive)
O=C(CC(C(=O)O)c1c[nH]c2ccccc12)c1ccccc1 (stereo not given),101% (inactive),109% (inactive),98.8% (inactive),103% (inactive),96.3% (inactive),58.5%,147% (inactive),10% (inactive),92.2% (inactive),4% (inactive),11.2% (inactive),-1.72% (inactive),102% (inactive),0.03 (inactive),3% (inactive),-5.05% (inactive)
COc1ccc(C2(CCN=Cc3ccc(N(C)C)cc3)CCOC(C)(C)C2)cc1 (stereo not given),104% (inactive),102% (inactive),99.8% (inactive),95.4% (inactive),95.2% (inactive),58.8%,222% (inactive),-3.97% (inactive),98.3% (inactive),0% (inactive),-3.62% (inactive),-4.5% (inactive),128% (inactive),-0.24 (inactive),12% (inactive),7.87% (inactive)
CCN(CC)C(=O)c1ccc(O)c(OC)c1,94.2% (inactive),102% (inactive),98.8% (inactive),102% (inactive),102% (inactive),53.9%,118% (inactive),25.9% (inactive),89% (inactive),0% (inactive),-2.62% (inactive),0.77% (inactive),101% (inactive),0.29 (inactive),15% (inactive),-9.89% (inactive)
CCCOc1ccc(-c2cc(C(=O)NCC3CCCO3)c3ccccc3n2)cc1 (stereo not given),99.5% (inactive),102% (inactive),91% (inactive),105% (inactive),84.4% (inactive),55.9%,199% (inactive),13.8% (inactive),91.2% (inactive),1% (inactive),-3.49% (inactive),6.44% (inactive),97.3% (inactive),0.18 (inactive),12% (inactive),7.87% (inactive)
C=CCc1cccc2cc(C(=O)Nc3ccc(CC(=O)O)cc3)c(=O)oc12,98.6% (inactive),106% (inactive),94.9% (inactive),100% (inactive),97.8% (inactive),63.1%,207% (inactive),-2.11% (inactive),141% (inactive),2% (inactive),28.6% (inactive),-3.63% (inactive),100% (inactive),0.1 (inactive),5% (inactive),7.87% (inactive)
Cn1c2ccccc2c2cc(/C=C(\NC(=O)c3ccccc3)C(=O)O)ccc21,95.6% (inactive),90.8% (inactive),106% (inactive),92.3% (inactive),95.7% (inactive),58%,107% (inactive),-9.57% (inactive),111% (inactive),3% (inactive),-8.15% (inactive),1.01% (inactive),96.5% (inactive),-0.43 (inactive),10% (inactive),-14.7% (inactive)
